# Bioassay records as filed in PubChem BioAssay.
# The list is not random: actives were taken first. Their share in the collection is about 11%.
# AMA1-RON2 inh: qHTS for Inhibitors of AMA1-RON; Towards Development of Antimalarial Drug Lead: Primary Screen | AlphaScreen AMA1-biotinylated RON2 peptide binding | AID 720542, 2013 | Potency, µM (series often up to 58.2 µM), for inactives: at the top dose activity change, negative = inhibition, usual class: inhibitors | Plasmodium falciparum AMA1 (3D7) - RON2 peptide interaction | 360,000 compounds, 0.2% hits;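 also: 0% = vehicle wells and -100% = peptide control; nearly all actives have a fitted effect of over 45% in size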
#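 AMA1 (3D7) with his tag at 25 nM final met compounds first, then biotinylated RON2 peptide at 25 nM; detection used donor plus acceptor beads, 10 µg/mL apiece, read by AlphaScreen after 30 min at room temperature.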
# HCV inhibitor: qHTS Assay for Inhibitors of Hepatitis C Virus (HCV). Huh7.5.1 HCVcc-Cre infection, luciferase reporter, 44 h. Potency, µM (doses to about 41.8 µM), for the others: top-dose activity change, negative = inhibition, usual class: inhibitors. 340,000 compounds, 3.4% hits. AID 651820, 2012
#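 Infectious HCV cell culture screen: compound-treated cells (1,000/well, pre-plated 4 h) are infected with HCVcc-Cre at roughly 0.5 moi and grown 44 h. Infection is quantified by luciferase signal after 15 min substrate incubation at room temperature.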
# AmpC detergent: qHTS Inhibitors of AmpC Beta-Lactamase (assay with detergent). AmpC hydrolysis of nitrocefin, absorbance 480 nm, 0.01% Triton. Potency, µM (highest dose often 114 µM), for inactives: at the highest dose activity change, negative = inhibition, most hits filed as inhibitors. 370,000 compounds, 0.041% hits. AID 485294, 2010;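 also: 0% = no-compound wells and -100% = no-enzyme wells; nearly all actives have a fitted effect of over 25% in size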
# Target sequence (P00811 whole entry, looked up): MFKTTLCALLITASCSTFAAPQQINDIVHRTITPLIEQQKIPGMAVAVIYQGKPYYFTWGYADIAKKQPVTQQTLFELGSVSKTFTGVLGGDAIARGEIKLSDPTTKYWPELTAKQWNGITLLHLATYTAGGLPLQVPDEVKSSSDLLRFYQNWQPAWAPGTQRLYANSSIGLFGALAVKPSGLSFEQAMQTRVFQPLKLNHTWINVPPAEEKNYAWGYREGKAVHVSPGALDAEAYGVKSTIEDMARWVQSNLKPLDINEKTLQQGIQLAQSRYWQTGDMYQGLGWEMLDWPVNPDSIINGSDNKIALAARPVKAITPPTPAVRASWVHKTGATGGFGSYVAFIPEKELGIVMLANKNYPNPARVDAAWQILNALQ
#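 AmpC (5.3 nM in the dispensed reagent) in 20 mM phosphate pH 7.0 with 0.01% (detergent screen) or 0.0001% Triton X-100 was preincubated with compounds for 15 min at room temperature. Nitrocefin was then added from an 800 uM solution, and hydrolysis was followed at 480 nm.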
# Pf growth 48h: Primary qHTS for delayed death inhibitors of the malarial parasite plastid, 48 hour incubation; P. falciparum luciferase growth in erythrocytes, 48 h; Potency, µM (top dose mostly 28.7 µM), inactives show at the top dose activity change, negative = inhibition, most hits filed as inhibitors; 310,000 compounds, 5.9% hits
#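 Growth was read as firefly luciferase luminescence after a 48 h, 37 C, 5% CO2 exposure of compounds to reporter-bearing P. falciparum cultures (0.1% parasitemia, 2% hematocrit final) in Albumax-supplemented RPMI 1640.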
# AmpC inh no detg: qHTS Inhibitors of AmpC Beta-Lactamase (assay without detergent); P00811; AmpC nitrocefin hydrolysis, absorbance 480 nm, 0.0001% Triton; Potency, µM (titrated, usually from 57.1 µM), without a hit: top-dose activity change, negative = inhibition, most hits filed as inhibitors; 330,000 compounds, 0.52% hits;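 also: plate controls were no compound for no effect and no enzyme for full effect; nearly all actives have a fitted effect of over 20% in size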
#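 20 mM phosphate pH 7.0 + 0.01% (detergent screen) or 0.0001% Triton X-100; 5.3 nM AmpC reagent; cpd preinc 15 min RT; nitrocefin (800 uM stock) to start; A480 q20 s × 4 min; Activity was normalised to no-enzyme and no-compound control wells.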
# Pf growth 96h: Primary qHTS for delayed death inhibitors of the malarial parasite plastid, 96 hour incubation. P. falciparum luciferase reporter growth, 96 h. 320,000 compounds, 6.9% hits. Potency, µM (doses to about 28.7 µM), for inactives: at the top dose activity change, negative = inhibition, usual class: inhibitors
#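 Compounds incubated with erythrocytes infected by luciferase-expressing P. falciparum (2% hematocrit, 0.05% parasitemia final) for 96 hours, 37 C in 5% CO2. Growth inhibition scored as decreased luciferase luminescence.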
# The depositor's hits bear a star; ? = inconclusive; . = no result given. Calls follow the shape of the dose curve; as a rule, active = well fitted curve in the direction sought with a large enough effect; inconclusive = small, poorly fitted or top-dose-only effect, or another doubt; inactive = no such curve, though single readings can be large; an effect the other way counts as inactive or inconclusive. Unless noted, % is scaled to controls: 0 for no effect and ±100 for the full control effect; potency is read from the fitted curve at half-maximal effect.
SMILES,AMA1-RON2 inh,HCV inhibitor,AmpC detergent,Pf growth 48h,AmpC inh no detg,Pf growth 96h
N=c1c2c(-c3ccccc3)c(-c3ccccc3)n(Cc3ccco3)c2ncn1Cc1ccco1,-22%,16µM*,?,3.7µM*,110%,?
C[C@H](O)[C@@H](C(=O)N1CCN(C(=O)OC(C)(C)C)CC1)n1cc(CCCCNC(=O)OC(C)(C)C)nn1,-1%,-5%,-3%,-2%,84%,9%
CC(NCCC(c1ccccc1)c1ccccc1)c1ccccc1 (centres undefined),-5%,?,?,13µM*,8%,11µM*
Clc1ccc2c(NCc3ccccn3)ccnc2c1,41%,?,2%,0.66µM*,-21%,0.47µM*
c1ccc(C2[C@H]3CN(CC4CCCCC4)[C@H](c4ccccc4)C34CC2(c2ccccc2)C4)cc1 (some centres undefined),-20%,-3%,2%,?,-43%,?
O=C(NC1CCCCCC1)C1CCN(C(=O)N2CCOc3ccc(Cl)cc32)CC1,.,.,2%,.,.,.
CCOc1ccc(C(C(=O)NC2CCCC2)N(C(=O)c2snc(C(N)=O)c2N)c2cccc(O)c2)cc1 (centres undefined),6%,13µM*,0%,?,-32%,7%
Cc1ccc2nc(Cl)c3cc(C(=O)NC4CCC(C)CC4)sc3c2c1 (centres undefined),.,.,-9%,.,.,.
CCOc1ccc(C2=NC(c3cccs3)=Nc3ccc(CC)cc3N2)cc1OCC,.,.,5%,.,.,.
CCn1c(SCc2ccccc2Cl)nc(=O)c2c(C(=O)OC)cc(C3CC3)nc21,.,.,19%,.,.,.
COc1ccc(C(C(=O)NCc2ccccc2)N(C(=O)c2snc(C(N)=O)c2N)c2ccccc2OC)cc1OC (centres undefined),-8%,1%,-1%,10µM*,72%,-15%
N#CC/C(N)=N/Nc1nc2ccccc2nc1Cc1ccccc1,53%,-2%,-2%,4.7µM*,-33%,?
O=c1[nH]c2cc3c(cc2cc1CN(Cc1nnnn1CC1CCCO1)C1CCCC1)OCO3 (centres undefined),0%,13%,-5%,32%,0%,10µM*
COc1ccc(C2CC(=O)c3c(C)nc(N4CCN(Cc5ccccc5)CC4)nc3C2)cc1OC (centres undefined),-6%,3.5µM*,-5%,8.3µM*,90%,10µM*
COCCC(=O)N1CCCC(CNS(=O)(=O)c2ccc(OC)cc2)C1 (centres undefined),11%,15%,-2%,4%,0%,0%
CCCn1c2ccccc2c2cnn(CC(=O)Nc3cc(C)c(Cl)cc3OC)c(=O)c21,.,.,-4%,.,.,.
O=C(/C=C/c1ccc(OC2CSC2)cc1)c1ccccc1,40%,3%,-9%,131%,-57%,?
Cc1nc(N2CCOCC2)c2c3c(sc2n1)CCC3,-2%,?,3%,10µM*,8%,?
O=C(CSc1nc(-c2ccc(F)cc2)cc(C(F)(F)F)n1)NCc1cccs1,10%,9%,-8%,-8%,-22%,3.3µM*
CCOC(=O)C1C(C(=O)OC)=C(c2ccc(F)cc2)c2ccccc2N1S(=O)(=O)C(F)(F)F (centres undefined),-17%,?,.,.,94%,.
Clc1cccc(CSc2nncn3c2cc2sccc23)c1,.,.,15%,.,.,.
Cn1c(CSc2nc3ccccc3n2C)nc2ccccc21,5%,9%,5%,28%,0%,14%
